# A selection: hits, their analogues and other compounds. The true share with any hit is near 2%.
# Six1-Eya2 blk = qHTS Assay for Inhibitors of the Six1/Eya2 Interaction; Homeobox protein SIX1 (Homo sapiens) + Protein phosphatase EYA2 (Homo sapiens), …; AlphaScreen GST-Six1/His-Eya2 binding, biochemical; active compounds read low; activity change, % (concentration not given with the values); 360,000 compounds, 0.56% hits
#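 Six1/Eya2 binding was read as AlphaScreen signal after compounds were pinned into GST-Six1 plus His-tagged Eya2 (5X stock 250/500 nM) in pH 8.0 Tris/NaCl/TCEP buffer, beads added, then incubated 1 h, 37 C, dark.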
# KDM4E inh = qHTS Assay for Inhibitors of Human Jumonji Domain Containing 2E (JMJD2E) | JMJD2E catalytic domain, FDH-coupled NADH fluorescence (FDH is formaldehyde dehydrogenase) | 230,000 compounds, 1.6% hits | Lysine-specific demethylase 4E (Homo sapiens), B2RXH2 | Potency, µM (series often up to 57.1 µM), usual class: inhibitors; active = well fitted inhibition curve with a large enough effect, not every such curve was filed as active; inconclusive = small, poorly fitted or top-dose-only effect, or another doubt; inactive = no such curve, though single readings can be large or run the other way; also: nearly all actives have a fitted effect of over 50% in size
# Target sequence (B2RXH2 1-337 limits assumed): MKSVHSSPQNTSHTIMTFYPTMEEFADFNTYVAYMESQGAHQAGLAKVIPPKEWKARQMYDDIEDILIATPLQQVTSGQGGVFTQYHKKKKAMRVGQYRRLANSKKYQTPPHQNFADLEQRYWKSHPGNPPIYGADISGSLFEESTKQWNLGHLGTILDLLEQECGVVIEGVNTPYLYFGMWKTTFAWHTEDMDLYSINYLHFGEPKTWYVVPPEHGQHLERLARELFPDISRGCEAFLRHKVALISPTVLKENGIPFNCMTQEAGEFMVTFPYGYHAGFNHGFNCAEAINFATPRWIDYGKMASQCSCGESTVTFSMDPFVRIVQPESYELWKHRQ
# CtBP-E1A blk = qHTS Assay for Inhibitors of the CtBP/E1A Interaction; AlphaScreen GST-E1A/His-CtBP binding, 1536-well; active compounds read low; activity change, % (test concentration not listed); 340,000 compounds, 0.49% hits
#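 GST-E1A and His-tagged CtBP (125 nM each as 5X stock) were preincubated with pin-transferred compound for 2 h at 37 °C in the dark, then glutathione donor and nickel acceptor beads were added for 1 h before AlphaScreen reading.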
# KCNH2 3.1 block = qHTS for Inhibitors of KCHN2 3.1: Mutant qHTS | Potassium voltage-gated channel subfamily H member 2, brain isoform KCNH2 3.1 (human) | 340,000 compounds, 0.95% hits | U2OS KCNH2 3.1, thallium flux FluxOr; active compounds read low | AID 720553, 2013 | activity change, % (tested at about 1.8 µM);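 active = maximum activity change below -70%; inconclusive = maximum activity change from -70% to -50%; inactive = maximum activity change above -50%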;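 also: thallium influx rate constant from kinetic fluorescence after stimulation buffer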
#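 Normalized rate constant (relative to positive and negative DMSO controls) derived from a 2 min kinetic fluorescence read after stimulation; U2OS cells expressing the 3.1 isoform via virus at 1.77 x 10^8 /mL.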
# hERG WT inh = qHTS for Inhibitors of KCHN2 3.1: Wildtype qHTS | Voltage-gated inwardly rectifying potassium channel KCNH2 (Homo sapiens), Q12809 | U2OS, BacMam KCNH2, thallium flux FluxOr; active compounds read low | activity change, % at 1.84 µM | 340,000 compounds, 0.37% hits;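 active = maximum activity change below -70%; inconclusive = maximum activity change between -70% and -50%; inactive = maximum activity change above -50%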
#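 U2OS cells transduced with wild-type KCNH2 virus are loaded with FluxOr dye for 45 min, and thallium flux is measured in kinetic reads before and after stimulation buffer. Rate constants are normalized to DMSO controls.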
# Hits are given with their value; . = inactive; ? = inconclusive; / = no result shown. Rule as the data show it, unless noted: active = activity change below about -65%; inconclusive = mostly about -30% to -63%; inactive = weaker than that.
SMILES,Six1-Eya2 blk,KDM4E inh,CtBP-E1A blk,KCNH2 3.1 block,hERG WT inh
COc1ccccc1Nc1n[nH]c(=S)s1,.,20µM,.,.,.
COc1ccccc1NC(=O)CN(C)S(=O)(=O)c1ccc2c(c1)CCC(=O)N2,.,.,.,.,.
CCc1ccc(NC(=O)C(=O)NCCN2CCN(Cc3ccc([N+](=O)[O-])cc3)CC2)cc1,.,.,.,-105.5,-91.5
CN=c1scc(C)n1/N=C/c1ccc(O)cc1,.,.,.,.,.
COc1ccc(C(=O)n2nc(-c3ccco3)nc2SC)cc1OC,.,.,.,-177.0,-131.9
CC(C)CC(=O)Nc1nnc(CCc2ccccc2)s1,.,/,/,.,.
O=C(NCC1CCCO1)/C(=C\c1ccccc1F)NC(=O)c1ccccc1 (stereo not given),.,/,.,.,.
O=C(CSc1cccc2cccnc12)Nc1ccc(S(=O)(=O)N2CCOCC2)cc1,-88,?,-93,.,.
Cc1n[nH]c(=O)n1-c1cccc(C(F)(F)F)c1,.,.,.,.,.
Cc1ccnc2c1ccc1c(C)ccnc12,-92,/,-92,.,.
COc1ccc(N2CC(C(=O)OCC(=O)Nc3cc(C)on3)CC2=O)cc1 (stereo not given),.,/,.,.,.
Cc1cc(C)n2ncc(C(=O)NCc3ccccc3)c2n1,.,?,.,-87.1,.
CCCCN=C1NN=C(c2cc3ccccc3o2)CS1,.,25.1µM,.,.,.
Cc1cccc(NC(=O)CCN2CCN(C)CC2)c1,.,/,.,.,.
COc1ccc(CNC(=O)c2ccc(-c3ccccc3)cc2)cc1OC,.,.,.,.,.
COc1cccc(/C=N/NC(=O)c2ccc3nc[nH]c3c2)c1O,-86.8,10µM,-96.1,.,.
O=C(CCN1CCC(c2ccccc2)C1)c1ccc2c(c1)OCCO2 (stereo not given),.,17.8µM,.,.,.
CCCCC(=O)Nc1ccc(C(=O)NNC(=O)c2ccccc2Br)cc1,.,.,.,.,.
COc1ccc2o/c(=N/NC(=O)c3cccs3)c(C(N)=O)cc2c1,?,.,-83,/,.
C=CCN(CC=C)C(=O)CN1C(=O)NC(c2ccccc2)(c2ccccc2)C1=O,.,/,.,.,.
COc1cc2c(cc1OC)-c1cc(Nc3ccc(C)cc3)nc(=O)n1CC2,?,/,/,.,.
COc1ccc(CCNC(=O)c2ccc(=O)[nH]c2)cc1,.,.,.,-71,.
O=C(O[C@@H]1Cc2c(O)cc(O)cc2OC1c1ccc(O)c(O)c1)c1cc(O)c(O)c(O)c1 (stereo not given in full),/,7.08µM,/,/,/
CC1Cc2cc(S(=O)(=O)N3CCC(C(N)=O)CC3)ccc2N1C(=O)C1CC1 (stereo not given),.,/,.,.,.
O=C(CCCCCNC(=O)c1ccccc1)N/N=C/c1ccc(O)cc1O,.,20µM,?,.,.
SMILES,Six1-Eya2 blk,KDM4E inh,CtBP-E1A blk,KCNH2 3.1 block,hERG WT inh
Cc1noc(NS(=O)(=O)c2ccc(N/C=C\C(=O)c3ccc4c(c3)OCO4)cc2)c1C,-67.9,.,-75.4,.,.
Cc1cccc2cc(-c3nc4c(C)cccn4c3NCc3ccco3)c(=O)[nH]c12,?,.,.,.,.
O=C1NC(=Nc2ccc(F)cc2)SC1Cc1ccc(F)cc1 (stereo not given),.,.,.,.,.
O=C1Nc2ccccc2Nc2ncccc21,.,.,.,.,.
Cc1cc(-c2ccccc2)nc(SCc2ccc(C(=O)O)cc2)n1,.,/,/,.,.
COc1cc2c(cc1OC)-c1cc(Nc3ccccc3)nc(=O)n1CC2,-76.0,?,.,.,.
C/C(=N\Nc1c(Cl)c(Cl)nc(C(=O)O)c1Cl)c1ccc(O)cc1,-67,/,?,.,.
O=C(CN1CCN(Cc2ccc(Cl)cc2)CC1)N/N=C/c1ccncc1,.,.,.,.,.
